Data published in the supplement of paper PMC10338343.
± gives the standard deviation.

What follows are sequences tested on MILI (PIWIL2) piRISC loaded with piRNA #1 (26 nt) (assay: pre-steady-state target cleavage rate (min^-1); guide: piRNA #1 5'p-UGAGGUAGUAGGUUGUAUAGUAUCCA; MIWI and MILI are mouse PIWI proteins and EfPiwi is from a freshwater sponge; tags in brackets are library labels; higher = faster piRNA-guided slicing of the target). Details: auxiliary factor: 500 nM mouse GTSF1.
In short: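 Cleave-'n-Seq: 1 nM active affinity-purified piRISC with one synthetic guide and 0.1 nM transcribed, DNA-blocked target RNA library were mixed, with or without 500 nM GTSF1 partner protein, in HEPES–potassium acetate buffer at 33 °C for 0–8 or 0–960 min. Uncleaved targets were sequenced and normalised to depth and to weakly complementary targets, three trials were pooled, and k3 was capped at 0.0001 min^-1. The pre-steady-state cleavage rate was fitted […].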
GGAGACCUAACUAUACUACCUACUACGUCA was tested, and the “pre-steady-state target cleavage rate” value was 0.0596 ± 0.018.
GGAGACCUAUGUAUACAACCUACCACCUCA was tested, and the “pre-steady-state target cleavage rate” value was 0.0347 ± 0.0083.
For GGAGACCUAUGAUAACAACCUACUCACCUCA, the “pre-steady-state target cleavage rate” value was 0.00465 ± 0.0027.
For GGAGACGAUACAAUACAACCUACUAGCUCA, the “pre-steady-state target cleavage rate” value was 0.137 ± 0.023.
GGAGACCUAUCUAUACUACCUACUAGCUCA was tested, and the “pre-steady-state target cleavage rate” value was 0.0698 ± 0.014.
With GGAGAGGAUACUAUAGAACGUACUACCUCA the “pre-steady-state target cleavage rate” value was 0.00602 ± 0.0021.
In the case of GGAGACCUUUCUAUACAACCUACUACCUCA, the “pre-steady-state target cleavage rate” value is reported as 0.0895 ± 0.0097.
With GGAGACCUAUGUUUACAACCUACUACCACA the “pre-steady-state target cleavage rate” value was 0.0147 ± 0.0041.
With GGAGACGAUACUUUACAACCUACAACCUCA the “pre-steady-state target cleavage rate” value was 0.0642 ± 0.013.
GGAGACCUAAGUAUUCAACCUACUACCUCA was tested, and the “pre-steady-state target cleavage rate” value was 0.0617 ± 0.0092.
For GGAGACCAUUCUAUACAACCUAGUACCUCA, the “pre-steady-state target cleavage rate” value was 0.0977 ± 0.022.
In the case of GGAGACCUAUGUAUACAACCUACUACCAGA, the “pre-steady-state target cleavage rate” value is reported as 0.055 ± 0.009.
GGAGACCUAUGAUAUCAUCCUACUACCUCA was tested, and the “pre-steady-state target cleavage rate” value was 0.00256 ± 0.0016.
For GGAGACCAUACUAUUCUACCUACUACCUCA, the “pre-steady-state target cleavage rate” value was 0.178 ± 0.017.
GGAGACCUAUCUAUAGAACCUACUACCUGA was tested, and the “pre-steady-state target cleavage rate” value was 0.00618 ± 0.0029.
In the case of GGAGACCUAACUUUACAAGCUACUACCUCA, the “pre-steady-state target cleavage rate” value is reported as 0.135 ± 0.025.
GGAGACCUAUGAUUACAUCCUACUACGUCA was tested, and the “pre-steady-state target cleavage rate” value was 0.00263 ± 0.0026.
For GGAGACCUAUGAUAUGUUCCUACUCCUCA, the “pre-steady-state target cleavage rate” value was less than 0.0001.
For GGAGACCUAUGAUUACAACCUACAUACCUCA, the “pre-steady-state target cleavage rate” value was 0.00484 ± 0.0019.
For GGAGACCUAUCUAUACAACCUACAACCACA, the “pre-steady-state target cleavage rate” value was 0.0576 ± 0.014.
For GGAGUGGAUACUUAUCAACCUACUACCUCA, the “pre-steady-state target cleavage rate” value was 0.149 ± 0.011.
In the case of GGAGACCUAUCUAUACAACCUACUACCUGCA, the “pre-steady-state target cleavage rate” value is reported as 0.103 ± 0.014.
In the case of GGAGACCUUACUAUACAACCUAUCUACCUCA, the “pre-steady-state target cleavage rate” value is reported as 0.0976 ± 0.011.
GGAGACCAUACUAUACUACCUACUACGUCA was tested, and the “pre-steady-state target cleavage rate” value was 0.104 ± 0.017.
For GGAGACCUAUGAUUACUACCUACAACCUCA, the “pre-steady-state target cleavage rate” value was 0.00398 ± 0.0024.
In the case of GGAGACCUAUGUAUACAACCUAGCUACCUCA, the “pre-steady-state target cleavage rate” value is reported as 0.00713 ± 0.0027.
For GGAGACCUAACUAAACAACCUACUAGCUCA, the “pre-steady-state target cleavage rate” value was 0.0613 ± 0.018.
With GGAGACCUAUGAAUGCAACCUACUACCUCA the “pre-steady-state target cleavage rate” value was 0.00733 ± 0.0031.
GGAGACCUAUGAUAUCAUGGUACUACCUCA was tested, and the “pre-steady-state target cleavage rate” value was less than 0.0001.
In the case of GGAGACCUAUGUAUACAACCUACUACGAGA, the “pre-steady-state target cleavage rate” value is reported as 0.013 ± 0.0047.
With GGAGACCUAUGAUAACAACCUACUACUUCA the “pre-steady-state target cleavage rate” value was 0.00299 ± 0.0028.
In the case of GGAGACCUAUGUAUACAAGCAACUACCUCA, the “pre-steady-state target cleavage rate” value is reported as 0.0055 ± 0.0022.
For GGAGACCAUACUAUACAAGCAACUACCUCA, the “pre-steady-state target cleavage rate” value was 0.00864 ± 0.003.
In the case of GGAGACCUUACUAUUCAACCUACUUCCUCA, the “pre-steady-state target cleavage rate” value is reported as 0.0623 ± 0.013.
For GGAGACCUAUCUAUACAACCUACUAACCUCA, the “pre-steady-state target cleavage rate” value was 0.143 ± 0.014.
In the case of GGAGACCUAACUAUAGAACCUACUACCUCA, the “pre-steady-state target cleavage rate” value is reported as 0.131 ± 0.021.
For GGAGACCUAUGUAUACACCCUACUACCUCA, the “pre-steady-state target cleavage rate” value was 0.0161 ± 0.0035.
For GGAGACCUUACUAUAUCAACCUACUACCUCA, the “pre-steady-state target cleavage rate” value was 0.0609 ± 0.0086.
For GGAGACCUAUGUAUACAACCUACUACCUA, the “pre-steady-state target cleavage rate” value was 0.044 ± 0.0064.
